Growth inhibition, inhibition and outcome data for 18 molecules are collected here from PubChem BioAssay.

Unmarked numbers belong to inactive results. For part of these data: Measured potencies and affinities stand elsewhere. Activity calls are given as the source filed them. Unless noted, the rule behind the calls is not given here.

Assay [1] in a line: antimalarial activity against Dd2 strain (AID 2302;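 active = growth inhibition above 50% at the single 2 µM test dose, taken to imply half-maximal potency below 2 µM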;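 note: 0% = DMSO untreated growth and 100% = chloroquine plus artemisinin killed control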). The following applies: P. falciparum Dd2 in RBCs, LDH growth readout, 72 h; at 2 µM; active compounds read high.
Assay [2] in a line: human hepatoma cell viability loss – ATP luminescence, cytotoxicity control for P. falciparum antimalarial project, primary screen (AID 2303;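 active = inhibition above 50%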;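 note: 0% = DMSO wells and 100% = digitonin-killed cells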). Particulars: HepG2 viability, 24-48 h, at 10 µM, active compounds read high.
The target in assay [3] is L-lactate dehydrogenase (Plasmodium falciparum (isolate CDC / Honduras)) (UniProt Q27743). Put plainly: PfLDH activity inhibition – cell lysate, 3D7 strain, counter-screen for P. falciparum growth inhibition project (AID 2304).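 Note: 0% = vehicle and 100% = reference inhibitor.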 Particulars: P. falciparum 3D7 crude extract, LDH APAD/NBT absorbance; at 2 µM; active compounds read high.
Assay [4] is described as follows: inhibition of 3D7 malaria parasite growth – strain 3D7 (AID 2306).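 Note: 0% = DMSO wells and 100% = chloroquine plus artemisinin control wells.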 The following applies: P. falciparum 3D7 erythrocytic growth, LDH absorbance, 72 h; at 2 µM; active compounds read high.
Assay [5] concerns the target Calcium-dependent protein kinase 1 (Plasmodium falciparum (isolate 3D7)) (UniProt P62344). In words: PfCDPK1 kinase inhibitors, biochemical, TCAMS library (AID 1159585; cut-off not given, nearly all actives have IC50 up to about 0.98 µM;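 note: inhibitors leave more ATP so luminescence rises with inhibition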). Particulars: recombinant PfCDPK1, Kinase-Glo ATP depletion luminescence. On the technique in general: Kinase-Glo measures the ATP left after a reaction by luminescence.
For assay [6], the target named is Plasmodium falciparum protein kinase 6 (PK6, PF3D7_1337100) (UniProt Q8IDW1). Put plainly: PfPK6 kinase inhibitors, biochemical, TCAMS library (AID 1159586). Particulars: recombinant PfPK6, Kinase-Glo ATP depletion luminescence.
Assay [7] has as its target Protein kinase 7 (PK7), Plasmodium falciparum 3D7 (PF3D7_0213400) (UniProt Q7YTF7). Put plainly: inhibition of Plasmodium PK7 catalytic activity – biochemical, TCAMS antimalarial set, Kinase-Glo luminescence (AID 1159587). Particulars: recombinant PfPK7, Kinase-Glo ATP depletion luminescence.
The target in assay [8] is Calcium-dependent protein kinase 4 (Plasmodium falciparum (isolate 3D7)) (UniProt Q8IBS5). In words: PfCDPK4 kinase inhibitors, biochemical, TCAMS library (AID 1159588; cut-off not given, nearly all actives have IC50 up to about 0.91 µM). Particulars: recombinant PfCDPK4, Kinase-Glo ATP depletion luminescence.
Sequence of Calcium-dependent protein kinase 4 (Plasmodium falciparum (isolate 3D7)) (Q8IBS5 whole entry, looked up): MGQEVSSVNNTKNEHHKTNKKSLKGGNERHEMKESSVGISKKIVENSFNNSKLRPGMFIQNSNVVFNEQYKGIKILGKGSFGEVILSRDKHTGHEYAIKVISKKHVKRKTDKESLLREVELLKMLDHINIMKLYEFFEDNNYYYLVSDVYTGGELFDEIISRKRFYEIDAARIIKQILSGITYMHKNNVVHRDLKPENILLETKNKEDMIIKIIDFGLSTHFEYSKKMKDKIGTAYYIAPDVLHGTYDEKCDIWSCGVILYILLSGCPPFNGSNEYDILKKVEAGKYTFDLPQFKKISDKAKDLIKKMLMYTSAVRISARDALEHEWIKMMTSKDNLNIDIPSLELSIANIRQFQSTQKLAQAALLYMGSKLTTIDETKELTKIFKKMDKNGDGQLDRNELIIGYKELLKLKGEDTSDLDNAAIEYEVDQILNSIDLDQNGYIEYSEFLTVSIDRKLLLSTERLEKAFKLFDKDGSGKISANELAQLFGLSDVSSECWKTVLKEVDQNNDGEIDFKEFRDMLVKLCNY

Sequence of Protein kinase 7 (PK7), Plasmodium falciparum 3D7 (PF3D7_0213400) (Q7YTF7 1-343): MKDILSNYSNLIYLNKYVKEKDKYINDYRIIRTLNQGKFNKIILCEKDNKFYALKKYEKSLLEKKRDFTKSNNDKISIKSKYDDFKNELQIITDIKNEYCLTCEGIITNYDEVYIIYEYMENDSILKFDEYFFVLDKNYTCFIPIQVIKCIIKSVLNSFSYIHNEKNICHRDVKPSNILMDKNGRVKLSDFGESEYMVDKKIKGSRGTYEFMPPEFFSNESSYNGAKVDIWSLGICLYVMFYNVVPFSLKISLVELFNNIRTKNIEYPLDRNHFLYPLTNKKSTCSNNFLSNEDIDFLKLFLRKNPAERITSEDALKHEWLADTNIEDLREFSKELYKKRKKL
Sequence of L-lactate dehydrogenase (Plasmodium falciparum (isolate CDC / Honduras)) (Q27743 whole entry, looked up): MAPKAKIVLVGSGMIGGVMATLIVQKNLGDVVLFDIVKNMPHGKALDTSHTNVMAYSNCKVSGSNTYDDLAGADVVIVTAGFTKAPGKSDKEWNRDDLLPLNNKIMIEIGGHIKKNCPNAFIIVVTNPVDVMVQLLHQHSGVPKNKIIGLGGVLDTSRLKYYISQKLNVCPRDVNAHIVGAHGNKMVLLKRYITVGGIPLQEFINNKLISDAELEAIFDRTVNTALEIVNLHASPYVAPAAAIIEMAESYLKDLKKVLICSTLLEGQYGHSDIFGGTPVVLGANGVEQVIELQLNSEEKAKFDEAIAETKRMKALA
Sequence of Calcium-dependent protein kinase 1 (Plasmodium falciparum (isolate 3D7)) (P62344 whole entry, looked up): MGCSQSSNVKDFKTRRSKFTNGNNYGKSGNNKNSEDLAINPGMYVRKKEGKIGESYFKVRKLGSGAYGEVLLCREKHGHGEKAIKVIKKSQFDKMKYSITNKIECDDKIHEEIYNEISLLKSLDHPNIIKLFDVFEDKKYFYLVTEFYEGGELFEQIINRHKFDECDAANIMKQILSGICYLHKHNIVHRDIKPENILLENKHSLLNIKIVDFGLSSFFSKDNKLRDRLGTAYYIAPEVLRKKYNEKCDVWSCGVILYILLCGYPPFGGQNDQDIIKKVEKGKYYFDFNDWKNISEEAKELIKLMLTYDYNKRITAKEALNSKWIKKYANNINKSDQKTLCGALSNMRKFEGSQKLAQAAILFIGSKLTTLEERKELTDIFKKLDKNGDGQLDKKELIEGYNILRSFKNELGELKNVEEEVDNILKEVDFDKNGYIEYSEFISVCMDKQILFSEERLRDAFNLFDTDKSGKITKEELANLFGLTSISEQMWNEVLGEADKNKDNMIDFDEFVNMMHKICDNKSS
Sequence of Plasmodium falciparum protein kinase 6 (PK6, PF3D7_1337100) (Q8IDW1 1-305): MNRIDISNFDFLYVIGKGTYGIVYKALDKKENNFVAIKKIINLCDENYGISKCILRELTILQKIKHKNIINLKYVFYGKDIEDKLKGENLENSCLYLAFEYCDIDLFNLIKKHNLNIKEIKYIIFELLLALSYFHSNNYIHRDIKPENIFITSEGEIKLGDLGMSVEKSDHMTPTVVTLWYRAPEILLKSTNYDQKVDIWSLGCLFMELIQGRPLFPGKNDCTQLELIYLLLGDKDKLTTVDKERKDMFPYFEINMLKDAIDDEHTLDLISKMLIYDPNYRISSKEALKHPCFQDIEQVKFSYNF

Broadly, the inhibition is the drop in the measured response relative to a control, in per cent. `COc1ccc2c(=O)c3ccc(OC)cc3[nH]c2c1`: the growth inhibition in assay [1] was 75% (active); in assay [4], 93% (active). The inhibition is 12% in assay [2] and 1% in assay [3]. Moreover, the result in assay [5], in assay [6], in assay [7] and in assay [8] was inactive.
`CC1(C)N=C(N)N=C(N)N1OCCOc1ccc(Cc2ccccc2)cc1`: the growth inhibition in assay [1] was 26%; in assay [4], 94% (active). Besides, the values for the inhibition in assay [2] and in assay [3] were 62% (active) and 3%, respectively. Further, the result in assay [5], in assay [6], in assay [7] and in assay [8] was inactive.
Consider `NC1CCN(c2nc(NCCCc3ccc(O)cc3)nc(NCc3ccccc3-c3ccc(C(F)(F)F)cc3)n2)CC1`, for which the growth inhibition in assay [1] is 88% (active); in assay [4], 101% (active). Also, the inhibition is 15% in assay [2] and 1% in assay [3]. Moreover, the outcome in assay [5], in assay [6], in assay [7] and in assay [8] was inactive.
Consider `CCCCCCN1CCN(Cc2cccc(NC(=O)c3cccc(OCC)c3)c2)CC1`, for which the growth inhibition in assay [1] was 48%; in assay [4], 85% (active). Further, the inhibition was 65% (active) in assay [2] and 0% in assay [3]. Moreover, the outcome in assay [5], in assay [6], in assay [7] and in assay [8] was inactive.
On to `COc1cc2nc(NCCc3ccccc3)nc(NC(C)c3ccccc3)c2cc1OC` (centres undefined), for which the growth inhibition in assay [1] is 100% (active); in assay [4], 99% (active). Further, the inhibition in assay [2] was 9%; in assay [3], 1%. Also, the result in assay [5], in assay [6], in assay [7] and in assay [8] was inactive.
In the case of `Cc1cc(-c2c[nH]c3ncc(-c4cccc5ncccc45)cc23)ccc1C(=O)O`, the growth inhibition in assay [1] was 77% (active); in assay [4], 99% (active). For the same molecule, the inhibition in assay [2] was 31%; in assay [3] it was -7%. In addition, the outcome in assay [5], in assay [6], in assay [7] and in assay [8] was inactive.
For `Cn1c(=O)c2cc(C(=O)NCCCN3CCCCCC3)sc2c2ccccc21`, the growth inhibition in assay [1] and in assay [4] was 99% (active) in each case. Also, the inhibition was 32% in assay [2] and 0% in assay [3]. In addition, the result in assay [5], in assay [6], in assay [7] and in assay [8] was inactive.
For `CCN(Cc1ccc(-c2ccc(C(F)(F)F)cc2)cc1)C(=O)Cn1c(SCc2cccc(F)c2F)cc(=O)c2cc(CN3CCCCC3)ccc21`, the growth inhibition in assay [1] is 50% (active); in assay [4] it was 101% (active). Also, the inhibition in assay [2] was 95% (active); in assay [3], 2%. The result in assay [5], in assay [6], in assay [7] and in assay [8] was inactive.
`Cc1cc(NC(c2ccc(Cl)cc2)c2ccc3cccnc3c2O)no1` (centres undefined): the growth inhibition in assay [1] is 26%; in assay [4], 88% (active). Moreover, the inhibition is 50% (active) in assay [2] and 5% in assay [3]. The outcome in assay [5], in assay [6], in assay [7] and in assay [8] was inactive.
As to `O=C(/C=C/c1ccc(Cl)c(Cl)c1)NCCCCN1CCCN(C(=O)Nc2ccc(C(F)(F)F)cc2)CC1`, the growth inhibition in assay [1] is -1%; in assay [4], 94% (active). In addition, the values for the inhibition in assay [2] and in assay [3] were 35% and 5%, respectively. Further, the outcome in assay [5], in assay [6], in assay [7] and in assay [8] was inactive.
Take `O=C(/C=C/c1ccc(Cl)c(Cl)c1)NCCCCCN1CCC(NC(=O)Nc2cccc(Cl)c2)CC1`: the growth inhibition in assay [1] is 13%; in assay [4] it was 102% (active). The inhibition in assay [2] is 52% (active); in assay [3], -1%. For the same molecule, the result in assay [5], in assay [6], in assay [7] and in assay [8] was inactive.
On to `Cc1cc(C(=O)Nc2ccc3c(c2)CCN3C2CCN(Cc3cc(F)cc(F)c3F)C2)no1` (centres undefined), for which the values for the growth inhibition in assay [1] and in assay [4] were 96% (active) and 95% (active), respectively. The inhibition was -5% in assay [2] and 0% in assay [3]. Besides, the result in assay [5], in assay [6], in assay [7] and in assay [8] was inactive.
In the case of `CCc1c(CCNCCCCCCNC(C)(C)Cc2ccc3c(c2CC)OCO3)ccc(OC)c1OC`, the growth inhibition was 50% (active) in assay [1] and 101% (active) in assay [4]. Moreover, the inhibition in assay [2] was 100% (active); in assay [3], -1%. For the same molecule, the result in assay [5], in assay [6], in assay [7] and in assay [8] was inactive.
Take `CC(C(=O)OCCOCn1cnc2c(=O)[nH]c(N)nc21)N(C)C(=O)OC(C)(C)C` (centres undefined): the growth inhibition in assay [1] was -1%; in assay [4] it was 87% (active). Also, the inhibition in assay [2] is 28%; in assay [3], 2%. Further, the result in assay [5], in assay [6], in assay [7] and in assay [8] was inactive.
For the molecule `Cc1cccc(CCCNC(=O)CN(c2cccc(C(F)(F)F)c2)S(=O)(=O)c2ccc(C(F)(F)F)cc2)c1`, the growth inhibition in assay [1] is 94% (active); in assay [4] it was 96% (active). Moreover, the figures for the inhibition in assay [2] and in assay [3] were 9% and 5%, respectively. Moreover, the result in assay [5], in assay [6], in assay [7] and in assay [8] was inactive.
For the molecule `CCn1c(-c2nonc2N)nc2cnc(Oc3cccc(NC(=O)c4ccc(OCCCN5CCCCC5)cc4)c3)cc21`, the growth inhibition in assay [1] is 12%; in assay [4] it was 90% (active). The inhibition in assay [2] is 38%; in assay [3], -4%. In addition, the outcome in assay [5], in assay [6], in assay [7] and in assay [8] was inactive.
On to `CCCOc1ccc(-c2nonc2NC(=O)c2cccc(OC)c2)cc1OCCC`, for which the growth inhibition was 100% (active) in assay [1] and 94% (active) in assay [4]. Also, the inhibition in assay [2] is 18%; in assay [3], 0%. In addition, the result in assay [5], in assay [6], in assay [7] and in assay [8] was inactive.
Turning to `NC(N)=Nc1ccc(OCCCCCOc2ccc(N=C(N)N)cc2)cc1`, the growth inhibition in assay [1] is 100% (active); in assay [4] it was 99% (active). Besides, the figures for the inhibition in assay [2] and in assay [3] were 12% and -1%, respectively. In addition, the outcome in assay [5], in assay [6], in assay [7] and in assay [8] was inactive.
